Laboratory results taken from publication PMC4336329 (PLoS ONE, 2015).
In all, about 310,000 compounds went through this assay and about 14,000 (4.5%) showed an effect of 50% or more. Effects have a minus sign here. For the sample, strong results were picked, then their nearest neighbours and some compounds at random.

Target: human ether-à-go-go-related gene (hERG) potassium channel (human, UniProt Q12809)
Assay: primary screen, population patch clamp on CHO cells stably expressing hERG; higher = less effect of the substance
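Further: peak tail current of the secondary pulse compared with the same well before compound.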

human ether-à-go-go-related gene (hERG) potassium channel, sequence (Q12809 whole entry, looked up): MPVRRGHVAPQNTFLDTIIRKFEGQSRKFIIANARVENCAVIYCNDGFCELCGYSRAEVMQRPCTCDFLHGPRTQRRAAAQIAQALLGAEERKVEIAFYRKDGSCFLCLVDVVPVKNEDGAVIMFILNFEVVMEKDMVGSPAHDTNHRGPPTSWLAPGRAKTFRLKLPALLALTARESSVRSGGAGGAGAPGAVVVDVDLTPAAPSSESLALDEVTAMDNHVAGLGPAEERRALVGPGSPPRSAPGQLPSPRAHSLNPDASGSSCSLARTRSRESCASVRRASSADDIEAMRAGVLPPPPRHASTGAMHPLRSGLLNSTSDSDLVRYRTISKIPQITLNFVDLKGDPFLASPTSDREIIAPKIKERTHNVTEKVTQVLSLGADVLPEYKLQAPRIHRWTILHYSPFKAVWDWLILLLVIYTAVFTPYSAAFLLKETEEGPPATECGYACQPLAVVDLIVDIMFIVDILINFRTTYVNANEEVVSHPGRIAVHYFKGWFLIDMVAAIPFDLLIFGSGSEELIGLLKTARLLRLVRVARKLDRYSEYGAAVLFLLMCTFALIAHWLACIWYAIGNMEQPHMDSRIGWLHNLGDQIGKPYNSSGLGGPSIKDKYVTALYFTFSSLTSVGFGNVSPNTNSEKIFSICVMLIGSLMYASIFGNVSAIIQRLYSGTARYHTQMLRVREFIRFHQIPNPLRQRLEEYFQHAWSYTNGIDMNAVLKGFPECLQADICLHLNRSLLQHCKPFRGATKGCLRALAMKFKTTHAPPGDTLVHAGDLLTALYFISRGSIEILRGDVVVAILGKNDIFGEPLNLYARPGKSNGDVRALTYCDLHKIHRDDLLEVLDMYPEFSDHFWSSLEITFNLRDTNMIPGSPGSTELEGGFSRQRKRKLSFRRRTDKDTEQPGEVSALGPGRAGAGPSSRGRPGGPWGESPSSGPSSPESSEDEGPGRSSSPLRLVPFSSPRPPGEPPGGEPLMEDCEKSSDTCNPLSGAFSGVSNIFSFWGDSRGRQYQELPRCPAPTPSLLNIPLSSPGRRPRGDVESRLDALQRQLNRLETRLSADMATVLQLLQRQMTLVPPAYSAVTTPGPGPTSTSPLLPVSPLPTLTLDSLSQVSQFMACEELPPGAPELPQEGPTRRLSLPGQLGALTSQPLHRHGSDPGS

| Compound | hERG current change (%, negative = inhibition) at 10uM [%] |
| --- | --- |
| CC(=O)N1CCN(c2ccc(NC(=O)c3cccc(Cl)c3)cc2)CC1 | -7.02 |
| Cc1cccc(C)c1OCC(O)CNC(C)c1ccccc1.Cl (stereo not drawn) | -13.7 |
| O=CN1CCN(CC(O)Cn2c3ccccc3c3ccccc32)CC1 (stereo not drawn) | -23.6 |
| Cc1ccc(CN2CC(C(=O)N(Cc3nnc(-c4ccccc4Cl)o3)C3CC3)CC2=O)cc1 (stereo not drawn) | -45.2 |
| O=C(CCCCCN1C(=O)CCC1=O)Nc1ccc(Cl)c(C(F)(F)F)c1 | -58.7 |
| CN(C)c1nc(N)ncc1-c1ccc(Oc2ccccc2)cc1 | 18 |
| CCOCCCn1c(=NC(C)=O)c(C#N)cc2c(=O)n3ccccc3nc21 | -15.4 |
| CCCCOc1ccc(C(=O)NCC(=O)N2CCN(Cc3ccc4c(c3)OCO4)CC2)cc1 | -42.4 |
| CN(c1ccccc1)S(=O)(=O)c1ccc(Cl)c(C(=O)NCc2ccccc2CN2CCCC2)c1 | -65.9 |
| Cc1ccc2nc(SCC(=O)N3CCCC3)nc(=O)n2c1 | -0.651 |
| CCC(C)(C)NCC(=O)Nc1ccc(OC(F)(F)F)cc1 | -32.7 |
| CCCCCCN=C(C)c1ccccc1O | 20.2 |
| CN1CCN(c2ccc(Cl)cc2NC(=O)c2ccc([N+](=O)[O-])cc2)CC1 | -10.6 |
| COc1cc2c3cc1Oc1cc(ccc1O)C[C@@H]1c4c(cc(OC)c(O)c4Oc4ccc(cc4)C[C@H]3N(C)CC2)CCN1C | -37 |
| O=C(CSc1nnc(-c2ccco2)n1-c1ccccc1)NCCc1ccccc1 | -69.4 |
| COc1ccc(CCN(C)Cc2ccc(OCc3ccccc3)c(OC)c2)cc1OC | -74.3 |
| Cc1cc(C)cc(NC(=O)CSc2nnc(-c3ccncc3)o2)c1 | -22.8 |
| COc1cc2c(cc1OC)-c1nnc(-c3ccco3)n1C1(CCCC1)C2 | -8.01 |
| CN(C)c1ccc(C(=O)N2CCCC(N3CCN(Cc4ccc5c(c4)OCO5)CC3)C2)cc1 (stereo not drawn) | -82.3 |
| COc1ccc(C(=O)c2cn[nH]c2-c2ccc(C)cc2O)cc1 | -2.49 |
| COc1ccc(C2=NOC(C(=O)Nc3ccc4c(c3)OCCO4)C2)c(OC)c1 (stereo not drawn) | 3.96 |

| Compound | hERG current change (%, negative = inhibition) at 10uM [%] |
| --- | --- |
| Cc1sc2ncnc(NCCN3CCOCC3)c2c1C.O=C(O)C(=O)O | -22.4 |
| COC(=O)C1=C(N)Oc2cc(C)n(CCCn3ccnc3)c(=O)c2C1c1cccc(Cl)c1 (stereo not drawn) | -69.7 |
| Cc1ccc(S(=O)(=O)c2cc3c(=O)n4cccc(C)c4nc3n(C3CCCCC3)c2=N)cc1 | 15.7 |
| COc1cc(NC(=O)COC(=O)c2ccccc2SCC(=O)N2CCCC2)cc(OC)c1 | -25.7 |
| CC(C)CCN1CCN(Cc2cccc3cccnc23)CC1CCO (stereo not drawn) | -26.2 |
| Cc1ccc(NC(=O)CN2C(=O)c3ccccc3C2=O)nc1 | 6.21 |
| CN(Cc1nccs1)C(=O)C1CCC(=O)N(CCc2cccc(F)c2)C1 (stereo not drawn) | -12.4 |
| Cc1cc(O)c(-c2n[nH]c3c2C(c2cccc(O)c2)N(Cc2cccnc2)C3=O)cc1Cl (stereo not drawn) | 11.4 |
| Br.O=C(CN1CCCCC1)c1cccc(Br)c1 | 7.58 |
| Cc1cccc(S(=O)(=O)Nc2ccc(-c3ccc4nncn4n3)cc2)c1 | -123 |
| CN(C)CCN(C(=O)c1ccccc1Cl)c1nc2c(Cl)cccc2s1.Cl | -34.1 |
| C=CCn1nnnc1SCC(=O)Nc1cccc(C(F)(F)F)c1 | 9.66 |
| O=[N+]([O-])c1ccc(N=NN(CCO)CCO)cc1 | -75.3 |
| O=C(CCN1CCN(S(=O)(=O)c2ccc(F)cc2)CC1)Nc1ccccc1F | -8.34 |
| Cc1cc(F)ccc1S(=O)(=O)NCC(c1ccc2c(c1)OCO2)N1CCOCC1 (stereo not drawn) | -16.8 |
| COc1ccc(CNc2nc3ccccc3n2CCN2CCOCC2)cc1 | -64.6 |
| CC(Oc1ccc(Cl)cc1Cl)C(=O)Nc1ncccn1 (stereo not drawn) | -2.67 |
| CCCN(c1ccccc1C(=O)O)S(=O)(=O)c1ccc2c(c1)n(C)c(=O)n2C | 19.8 |
| CCC(C(=O)c1ccc2ncccc2c1)c1ccccc1 (stereo not drawn) | -52.7 |
| Cc1nn(CCC(=O)NNC(=S)NCC(C)C)c(C)c1Br | 14 |
| CCCCc1nnc(NC(=O)C2CCN(c3ncnc4sc(C)c(C)c34)CC2)s1 | 16.6 |
